# PubChem BioAssay (NCATS)
# Records with an inconclusive call do not appear. A call without a number means that no potency is given here. Active and inactive are the calls of the source. Calls follow the shape of the dose curve; as a rule, active = well fitted curve in the direction sought with a large enough effect; inconclusive = small, poorly fitted or top-dose-only effect, or another doubt; inactive = no such curve, though single readings can be large; an effect the other way counts as inactive or inconclusive.
# What was measured:
# [1] = tested on: Zika virus NS2B-NS3 protease (linked construct); experiment: Primary screen NINDS Rhodamine qHTS for Zika virus inhibitors (AID 1347160); conditions: purified NS2B-NS3 protease, Rhodamine110 substrate fluorescence; series mostly up to 57.1 µM; also: nearly all actives have a fitted effect of over 55% in size; also: potency is read from the fitted curve at half-maximal effect
# Outline: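 Aprotinin served as in-plate control. Conditions: 25 nM linked NS2B-NS3, pH 8.0 Tris buffer, titrated compounds, 15 min preincubation and 15 min reaction with 1.5 microM Rhod110 substrate at room temperature.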
# [2] = tested on: Zika virus NS2B-NS3 protease (unlinked complex); experiment: Primary screen GU Rhodamine qHTS for Zika virus inhibitors: Unlinked NS2B-NS3 protease assay (AID 1347159); conditions: Recombinant ZIKV NS2B-NS3 protease, Rhodamine110 substrate fluorescence; series mostly up to 107 µM; also: nearly all actives have a fitted effect of over 60% in size
# Outline: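 Buffer 10 mM Tris-HCl pH 8.0, 0.01% Tween 20. Unlinked protease 25 nM; compound preincubation 15 min, RT, protected from light. Substrate Rhod110, 1.5 microM; ~15% conversion in 15 min.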
# [3] = Confirmatory screen NINDS Rhodamine qHTS for Zika virus inhibitors (AID 1347161); conditions: purified enzyme assay, Rhodamine110 substrate fluorescence, 15 min; series mostly up to 114 µM;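 also: purified Zika NS2B-NS3 protease with linked NS2B cofactor domain and Rhodamine110 peptide substrate; nearly all actives have a fitted effect of over 60% in size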
# Outline: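 Kinetic fluorescence (Ex 480 nm, Em 540 nm) over 15 min with 1.5 microM Rhodamine110 peptide and 25 nM linked protease.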
# [4] = Vero cells viability qHTS for Zika virus inhibitors (AID 1347167); conditions: cytotoxicity counter-screen (Zika); series mostly up to 45.9 µM
# Outline: (§1)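 Luminescent ATP readout (CellTiter Glo) after 30 min at 37 degrees C gives viability; cells in DMEM + 4% FBS were treated 24 to 48 hours with compound, following overnight attachment.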
# [5] = HepG2 cells viability qHTS for Zika virus inhibitors (AID 1347168); conditions: Zika counter-screen; series mostly up to 45.9 µM
# Outline: as §1
# [6] = target: Lysine-specific demethylase 5B (Homo sapiens) (UniProt Q9UGL1); experiment: Optimization screen for KDM5B Histone Demethylases FDH coupled qHTS against the LOPAC library (AID 1347166); conditions: KDM5B demethylation, FDH-coupled NADH fluorescence (FDH is formaldehyde dehydrogenase); series mostly up to 57.5 µM
# Outline: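 KDM5BDeltaAP (200nM final) in 50mM HEPES pH 7.5, 0.01% Tween-20 was preincubated with compound for 10 min at room temperature. A substrate mix of 12.5uM H3K4Me3, 25uM a-ketoglutarate, ascorbate, Fe2+, NAD+ and formaldehyde dehydrogenase was then added. NADH fluorescence (340/450 nm) was read initially and after 30 min.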
# Sequence of Lysine-specific demethylase 5B (Homo sapiens) (Q9UGL1 whole entry, looked up): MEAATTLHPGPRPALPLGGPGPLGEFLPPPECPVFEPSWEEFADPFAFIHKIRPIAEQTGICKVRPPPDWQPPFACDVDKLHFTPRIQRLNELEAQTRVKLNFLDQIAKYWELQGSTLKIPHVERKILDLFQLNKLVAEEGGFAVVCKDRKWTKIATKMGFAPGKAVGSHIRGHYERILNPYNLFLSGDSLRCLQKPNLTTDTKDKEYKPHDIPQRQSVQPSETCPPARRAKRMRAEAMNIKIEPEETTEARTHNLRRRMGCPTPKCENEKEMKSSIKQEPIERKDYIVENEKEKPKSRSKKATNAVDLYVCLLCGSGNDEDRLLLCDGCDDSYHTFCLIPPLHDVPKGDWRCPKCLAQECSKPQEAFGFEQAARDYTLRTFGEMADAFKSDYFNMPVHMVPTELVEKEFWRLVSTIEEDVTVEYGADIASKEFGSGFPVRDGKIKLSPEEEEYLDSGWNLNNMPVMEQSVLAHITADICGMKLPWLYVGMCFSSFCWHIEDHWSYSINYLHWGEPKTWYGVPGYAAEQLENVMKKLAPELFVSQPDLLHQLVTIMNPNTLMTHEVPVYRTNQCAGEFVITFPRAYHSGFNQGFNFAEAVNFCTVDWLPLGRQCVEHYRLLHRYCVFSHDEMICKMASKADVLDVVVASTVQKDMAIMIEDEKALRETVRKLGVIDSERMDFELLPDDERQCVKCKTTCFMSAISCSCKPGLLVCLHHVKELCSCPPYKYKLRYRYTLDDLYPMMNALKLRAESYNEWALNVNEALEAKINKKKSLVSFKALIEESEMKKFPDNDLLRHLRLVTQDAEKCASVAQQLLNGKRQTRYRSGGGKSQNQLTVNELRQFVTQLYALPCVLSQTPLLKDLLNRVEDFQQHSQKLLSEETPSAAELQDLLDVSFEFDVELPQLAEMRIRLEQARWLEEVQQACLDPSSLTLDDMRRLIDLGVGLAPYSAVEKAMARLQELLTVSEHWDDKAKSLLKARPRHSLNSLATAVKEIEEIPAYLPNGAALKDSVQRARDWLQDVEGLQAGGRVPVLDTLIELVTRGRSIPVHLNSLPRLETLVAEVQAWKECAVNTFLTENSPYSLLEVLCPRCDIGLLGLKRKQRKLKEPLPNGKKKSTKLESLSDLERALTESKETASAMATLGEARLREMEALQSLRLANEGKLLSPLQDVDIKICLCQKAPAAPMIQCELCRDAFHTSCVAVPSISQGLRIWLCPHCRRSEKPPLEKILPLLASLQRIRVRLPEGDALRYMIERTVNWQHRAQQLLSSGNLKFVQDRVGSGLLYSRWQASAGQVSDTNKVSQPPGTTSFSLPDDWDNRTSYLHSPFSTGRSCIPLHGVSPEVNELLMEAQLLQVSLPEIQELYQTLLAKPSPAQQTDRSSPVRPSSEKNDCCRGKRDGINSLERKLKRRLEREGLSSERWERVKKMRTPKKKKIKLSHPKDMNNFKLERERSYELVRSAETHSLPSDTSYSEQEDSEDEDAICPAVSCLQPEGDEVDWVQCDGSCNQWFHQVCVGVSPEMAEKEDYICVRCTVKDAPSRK
smiles,measurement,setting,value
FC(F)(F)c1ccc(Nc2nc3ccc(Oc4ccnc(-c5ncc(C(F)(F)F)[nH]5)c4)cc3[nH]2)cc1,Potency,[1],inactive
C=C(C)[C@@H]1CC[C@]2(C(=O)O)CC[C@]3(C)[C@H](CC[C@@H]4[C@@]5(C)CC[C@H](O)C(C)(C)[C@@H]5CC[C@]43C)[C@@H]12,Potency,[1],6.21 µM (active)
CCc1nc(-c2cccc(C)c2)c(-c2ccnc(NC(=O)c3ccccc3)c2)s1,Potency,[2],inactive
same,Potency,[1],inactive
CC(C)n1cnc2c(NCCc3ccc(O)cc3)nc(-c3csc4ccccc34)nc21,Potency,[1],inactive
OCCNC1CCCc2c1[nH]c1ccc(-c3ccccc3)cc21 (centres undefined),Potency,[2],inactive
same,Potency,[1],inactive
c1cc(N[C@@H]2CCNC2)nc(-c2cnc3ccc(-c4cn[nH]c4)cn23)c1,Potency,[1],inactive
same,Potency,[3],inactive
same,outcome,[4],inactive
same,Potency,[5],inactive
N[C@H]1CN(c2c(F)cc3c(=O)c(C(=O)O)cn(C4C[C@@H]4F)c3c2Cl)CC12CC2 (some centres undefined),Potency,[2],inactive
same,Potency,[1],inactive
CNC(=O)c1cccc(-c2ccc3c(N4CCOC[C@H]4C)nc(N4CCOC[C@H]4C)nc3n2)c1,Potency,[3],inactive
same,outcome,[4],inactive
same,Potency,[5],inactive
CC1=C(C(=O)Nc2cc3cn[nH]c3cc2F)C(c2ccc(Cl)cc2F)N=C(c2ccnc(Cl)c2)N1 (centres undefined),Potency,[2],inactive
same,Potency,[1],inactive
O=C(Nc1cc2cc[nH]c2cn1)c1ccccc1,Potency,[2],inactive
same,Potency,[1],inactive
Oc1cc(-c2nc(-c3ccccc3)[nH]c2-c2ccncc2)ccc1Cl,Potency,[1],inactive
O=c1[nH]c(=O)n([C@H]2C[C@@H](O)[C@@H](CO)O2)cc1C=CBr,outcome,[6],inactive
C[C@H]1[C@@H](OC(=O)CCC(=O)O)O[C@@H]2O[C@@]3(C)CC[C@@H]4[C@H](C)CC[C@@H]1[C@@]24OO3,Potency,[2],inactive
same,Potency,[1],inactive
